Assay outcomes deposited in PubChem BioAssay by National Center for Advancing Translational Sciences (NCATS).
p53ts 32C kill – cytotoxicity in p53ts cells at permissive temperature | 130,000 tested, 0.93% active | H1299-p53A138V at 32C, ATP luminescence viability, 24 h | Potency, µM (titrated, usually from 46.1 µM), for the others: top-dose activity change, negative = cytotoxicity, hits mostly cytotoxic;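 also: 0% = DMSO and -100% = full killing by reference compound; nearly all actives have a fitted effect of over 55% in size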
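ATP-content luminescence (ATPlite) read-out after 24 h compound exposure at 32C in H1299-p53A138V cells (600/well). Tested up to 46 uM. Normalized to DMSO (0%) and 100 uM tamoxifen (100% killing); Hill-fit AC50.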
FLuc inh – inhibitors of firefly luciferase | purified firefly luciferase, luminescence, 8 min | AID 411 | 72,000 tested, 2.2% active | P08659 | Potency, µM (top dose mostly 57.1 µM), for the others: at the top dose activity change, negative = inhibition, hits mostly inhibitors; also: % is scaled to controls: 0 for no effect and ±100 for the full control effect; nearly all actives have a fitted effect of over 40% in size
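Here, luciferase activity is measured as luminescence following an 8 min room-temperature reaction at 10 uM ATP, pH 7.2. Every library sample is titrated.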
Peg3 imprint – induces erasure of genomic imprints in mouse ES cells; mouse ES Peg3-LacZ reporter, beta-gal luminescence, 40 h; Potency, µM (highest dose often 60.7 µM), for the others: at the highest dose activity change, positive = activation, actives largely listed as activators; 110,000 tested, 0.02% active; AID 1948
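Imprint erasure is scored as LacZ activity from the silenced maternal Peg3 allele in feeder-free female ES cells cultured 40 h with LIF. Luminescence is normalized to in-plate negative controls and fitted to the Hill equation.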
p53ts 39C kill – kills p53ts cells at the nonpermissive temperature | Potency, µM (top dose mostly 46.1 µM), inactives show at the top dose activity change, negative = cell killing, hits mostly cytotoxic | AID 902 | H1299-p53A138V viability at 39C, ATP luminescence, 24 h | 130,000 tested, 1.5% active; also: % is scaled to controls: 0 for no effect and ±100 for the full control effect; nearly all actives have a fitted effect of over 55% in size
Tau filament bind – binders of human tau filaments; 71,000 tested, 2% active; AID 596; Potency, µM (highest dose often 57.1 µM), for the others: top-dose activity change, negative = inhibition; recombinant tau filaments, thioflavin S fluorescence, 15 h; filaments grown with octadecylsulfate alongside compound; P10636;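 also: % is scaled to controls: 0 for no effect and ±100 for the full control effect; actives lower thioflavin S fluorescence by blocking filaments or displacing dye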
Target sequence (P10636 whole entry, looked up): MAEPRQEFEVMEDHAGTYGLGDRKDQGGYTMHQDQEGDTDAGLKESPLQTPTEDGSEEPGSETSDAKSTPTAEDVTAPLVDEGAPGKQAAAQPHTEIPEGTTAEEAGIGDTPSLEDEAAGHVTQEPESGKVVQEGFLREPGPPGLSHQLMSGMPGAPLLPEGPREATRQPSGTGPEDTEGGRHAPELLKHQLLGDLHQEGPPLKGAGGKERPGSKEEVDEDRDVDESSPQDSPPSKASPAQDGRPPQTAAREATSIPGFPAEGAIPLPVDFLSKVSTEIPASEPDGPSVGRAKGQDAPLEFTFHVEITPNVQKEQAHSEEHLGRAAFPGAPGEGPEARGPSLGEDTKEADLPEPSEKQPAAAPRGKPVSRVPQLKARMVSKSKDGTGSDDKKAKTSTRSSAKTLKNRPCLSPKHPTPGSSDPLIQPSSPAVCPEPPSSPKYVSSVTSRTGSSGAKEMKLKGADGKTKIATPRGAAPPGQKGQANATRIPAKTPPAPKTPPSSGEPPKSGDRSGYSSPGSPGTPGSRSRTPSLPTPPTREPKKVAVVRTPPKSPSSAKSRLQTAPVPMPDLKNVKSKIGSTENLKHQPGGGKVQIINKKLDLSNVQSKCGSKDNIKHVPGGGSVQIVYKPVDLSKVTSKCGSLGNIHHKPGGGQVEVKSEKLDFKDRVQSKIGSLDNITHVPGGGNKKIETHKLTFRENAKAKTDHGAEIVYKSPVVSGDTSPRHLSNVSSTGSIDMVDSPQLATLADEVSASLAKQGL
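His-tagged recombinant human tau (exons 2, 3 and 10 included), 1 uM, was induced to fibrillize by 30 uM sodium octadecylsulfate with compound present. After 15 h at 37 C, thioflavine S fluorescence (ex 450, em 510 nm) was read.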
Numbers without * were called inactive; ? = inconclusive; / = no result shown; ! = not active in a repeat; [ ] = another dose, or the depositor's remark. An excerpt weighted towards active compounds, which were near 3.4% of everything screened. Calls follow the shape of the dose curve; as a rule, active = well fitted curve in the direction sought with a large enough effect; inconclusive = small, poorly fitted or top-dose-only effect, or another doubt; inactive = no such curve, though single readings can be large; an effect the other way counts as inactive or inconclusive. Potency is read from the fitted curve at half-maximal effect.

SMILES	p53ts 32C kill	FLuc inh	Peg3 imprint	p53ts 39C kill	Tau filament bind
N=c1c(C(=O)NCc2ccccc2)cc2c(=O)n3ccccc3nc2n1CCCN1CCOCC1	-15%	0%	/	8%	?
Cc1ccc(-n2c(=O)c3ccc(C(=O)NCc4ccccc4Cl)cc3n(CC(=O)Nc3ccc(C)cc3C)c2=O)cc1	?	/	-5%[10.9 µM]	?	/
COc1ccc(CNC(=O)c2cc3cccc4c3n2CC(C)S4)c(OC)c1 (configuration not stated)	14%	/	-4%[10.9 µM]	1%	/
NC[C@@H]1O[C@@H](O[C@H]2[C@@H](O)[C@H](O[C@@H]3[C@H](O)[C@H](N)C[C@H](N)[C@H]3O[C@@H]3O[C@@H](CO)[C@H](O)[C@H](O)[C@@H]3N)O[C@H]2CO)[C@H](N)[C@H](O)[C@@H]1O	-10%	2%	/	4%	-7%
C=CCn1c(-c2cccs2)nc2nc3ccccc3nc21	?	20µM*	-34%	?	20µM*
CCOc1ccc(NC(=O)c2nn(C)cc2Br)cc1	/	10µM*	/	/	/
CC(=O)c1c(O)c(C)c(O)c2c1OC1=CC(=O)[C@H](C(C)=O)C(=O)[C@]12C	/	-1%[11.4 µM]	/	/	?
COc1ccc(OC)c(NC(=O)C2CCN(S(=O)(=O)c3c(C)noc3C)CC2)c1	-3%	3%	-22%	-7%	4%
Cc1cccc(N2CCN(C(=O)C3CCN(C(=O)c4cc5sccc5n4C)CC3)CC2C)c1 (configuration not stated)	-11%	/	23%[10.9 µM]	13µM*	/
CCCNC(=O)c1ccc2c(c1)N=C(CCC)c1ccccc1S2	?	/	-18%[10.9 µM]	-21%	/
O=C(c1cccs1)N1CCn2c1nc1ccccc12	?	16µM*	-90%	?	0%
CCCCOC(=O)c1cccc(NC(=O)/C=C/c2ccccc2Cl)c1	?	/	-20%[10.9 µM]	?	/
CCc1ccc(NC(=O)CSc2nnc3[nH]c(=O)cc(-c4ccccc4)n23)cc1	2%	/	7%[10.9 µM]	6.3µM*	/
c1ccc(-c2noc(-c3cccc4ccccc34)n2)nc1	?	7.9µM*	-77%	?	26%
CCOC(=O)Cc1csc(NC(=O)CSc2nnc(-c3ccc(F)cc3)o2)n1	?	-2%	-27%	?	-5%
CCc1nnc(NC(=O)CSc2nc3c(cc2C#N)CCC3)s1	2µM*	3.2µM*	-44%	2µM*	10%
CCCCN(C)S(=O)(=O)c1ccc(C(=O)Nc2nnc(-c3cccs3)o2)cc1	-24%	-1%	-45%	7.9µM*	-1%
COc1cc(NC(=O)CSc2ccc(-c3sc(-c4ccccc4)nc3C)nn2)cc(OC)c1	-2%	/	-19%[10.9 µM]	-9%	/
Nc1nc(N)c2nc(-c3ccccc3)c(N)nc2n1	13µM*!	-5%[25.5 µM]	-10%	-7%	8%
COc1ccccc1C(=O)Nc1ccc(OCc2cc(=O)n3cccc(C)c3n2)cc1	9%	/	4%[10.9 µM]	6%	/
COc1cccc(-c2cc(C(=O)Nc3ccccc3SC)no2)c1	-9%	20µM*	-25%	-15%	30%
Clc1ccc(-c2nnc(NC3=NCCCCC3)o2)cc1	13µM*	2.5µM*	-80%	13µM*	19%
Cc1ccc2oc(-c3cc(NC(=O)/C=C/c4ccco4)ccc3Cl)nc2c1	7%	/	-7%[10.9 µM]	-10%	/
COc1cccc(Cn2c(=O)c(-c3cccc(F)c3)nc3cncnc32)c1	-4%	-1%[11.4 µM]	/	2%	13µM*
COc1ccccc1-c1nc(-c2ccncc2)no1	-16%	20µM*	-87%	-27%	6%
SMILES	p53ts 32C kill	FLuc inh	Peg3 imprint	p53ts 39C kill	Tau filament bind
Clc1ccccc1-c1nccc(-n2ccnc2)n1	-2%	-1%[2.29 µM]	-5%	0%	12%
CCC(=O)N1c2ccccc2CC1C(=O)NCc1cc(OC)ccc1OC (configuration not stated)	-4%	/	9%[10.9 µM]	-9%	/
Cc1ccc2nc(NC(=O)c3cccs3)sc2c1	?	2µM*	/	7.9µM*	139%
O=C(Nc1ccc2ccccc2c1)c1cccnc1	-29%	13µM*	-44%	-28%	20%
COC(=O)C1=C(C)N=c2s/c(=C/c3ccoc3)c(=O)n2C1c1ccccc1 (configuration not stated)	20%	-1%	-15%	6%	-11%
CC(CNC(=O)c1sc2ncccc2c1-n1cccc1)c1ccccc1 (configuration not stated)	-15%	/	8%[10.9 µM]	-25%	/
O=C(CNC(=O)c1ccco1)OCC(=O)c1ccc2c(c1)CCCC2	-9%	2µM*	-3%	-4%	-11%
Cc1ccc(OCC(=O)Nc2cccc(C)n2)c(C)c1	?	16µM*	-42%	?	6%
Cc1ccc(-c2nc3ncccc3o2)cc1NC(=O)c1cc2ccccc2o1	-2%	-1%	-14%	-1%	214%[11.4 µM]
COc1ccc(NC(=O)C(C)n2nnc3sc(-c4ccccc4)cc3c2=O)cc1Cl (configuration not stated)	-20%	/	9%[10.9 µM]	-26%	/
CC(=O)c1ccc(NC(=O)Cn2cc(S(=O)(=O)Cc3cccc(Cl)c3)c3ccccc32)cc1	-10%	/	/	/	/
COc1cc(S(=O)(=O)Nc2ccccc2C)ccc1Cl	8%	4%	-6%	0%	13µM*
CCCCC(CC)CN1CN(CC(CC)CCCC)CC(C)(N)C1 (configuration not stated)	3%	/	?	-6%	/
Cc1ccc(CNc2ncnc3c2nc2n3CCCC2)cc1	-14%	/	/	/	/
CCC(=O)Nc1nnc(S(=O)(=O)N2c3ccccc3CC2C)s1 (configuration not stated)	-5%	/	-13%[10.9 µM]	4%	/
COc1ccc(C)cc1NC(=O)C(Cc1ccccc1)NS(=O)(=O)c1ccc(Br)s1 (configuration not stated)	?	/	-11%[10.9 µM]	13µM*	/
Cc1ccc(NC(=O)Cn2c(=O)n(CC(=O)NCCc3ccccc3)c(=O)c3ccccc32)cc1C	-28%	/	14%[10.9 µM]	10µM*	/
Cc1cc(C(=O)COC(=O)c2n[nH]c3ccccc23)c(C)n1C	2.5µM*	13µM*	-64%	3.2µM*	42%
Cc1ccc2c(c1C)NC(C(=O)O)C1CC=CC21 (configuration not stated)	11%	1%	3%	1%	3.2µM*
O=c1oc2ccccc2cc1-c1nc2ccccc2o1	?	16µM*	-86%	?	-24%
Cc1c2cnn(-c3ccccc3)c(=O)c2c(C)n1C(C)C(=O)NCc1cccc(Br)c1 (configuration not stated)	14%	/	-7%[10.9 µM]	-15%	/
O=C1CC(c2ccc3c(c2)OCO3)Sc2nc3ccccc3n21 (configuration not stated)	13µM*	4µM*	-31%	13µM*	1%
Cc1ccc(NC(=O)c2ccccc2)s1	4µM*	7.9µM*	-75%	7.9µM*	-13%
COc1cc(OC)cc(C(=O)NCC(c2cccs2)S(=O)(=O)c2ccc(F)c(C)c2)c1 (configuration not stated)	8%	/	24%[10.9 µM]	-15%	/
Cc1ccc(OCC(=O)Nc2nnc(SCc3cc(=O)c4ccccc4[nH]3)s2)cc1	-3%	/	0%[10.9 µM]	-7%	/
CCCCCOc1ccccc1Cn1c(=O)oc2ccc(C)cc21	-6%	/	-6%[10.9 µM]	-6%	/
